Reference: PMC9911399, “Two distinct binding modes provide the RNA-binding protein RbFox with extraordinary sequence specificity”
Residue numbers refer to the chain shown, from its start. The full ranking holds about 16,000 sequences; the median of “ka relative to ugcaugu” is about 0.096, and the highest 2% start at about 0.35. The entries come from a sample that favours the highest values as a whole.

T1: RBFOX1 RRM RbFoxmut (Fox-RRM*) (Homo sapiens, UniProt Q9NWB1 109-208, R118D;E147R;N151S;E152T)
T1 sequence: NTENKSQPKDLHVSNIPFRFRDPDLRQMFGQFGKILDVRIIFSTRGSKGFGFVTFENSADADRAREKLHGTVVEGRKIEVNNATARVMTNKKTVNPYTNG

B1: AGUUUUA (DNA:RNA)
RNA: GGGAGACCGGAAUUCAGAUUGUCCAGUUUUAUUAAAUCCCGUCGUAGCCACCA
DNA 1: CAATCTGAATTCCGGTCTCCC
DNA 2: TGGTGGCTACGACGGGATT
B2: UCGAAGU (DNA:RNA)
RNA: GGGAGACCGGAAUUCAGAUUGUCCUCGAAGUUUAAAUCCCGUCGUAGCCACCA
DNA 1: CAATCTGAATTCCGGTCTCCC
DNA 2: TGGTGGCTACGACGGGATT
B3: GUCCUUU (DNA:RNA)
RNA: B1 RNA with A25G, G26U, U27C, U28C, A31U
DNA 1: CAATCTGAATTCCGGTCTCCC
DNA 2: TGGTGGCTACGACGGGATT
B4: CGACCAC (DNA:RNA)
RNA: B1 RNA with A25C, U27A, U28C, U29C, U30A, A31C
DNA 1: CAATCTGAATTCCGGTCTCCC
DNA 2: TGGTGGCTACGACGGGATT
B5: AACACUU (DNA:RNA)
RNA: B1 RNA with G26A, U27C, U28A, U29C, A31U
DNA 1: CAATCTGAATTCCGGTCTCCC
DNA 2: TGGTGGCTACGACGGGATT
B6: ACAACGA (DNA:RNA)
RNA: B2 RNA with U25A, G27A, A29C, U31A
DNA 1: CAATCTGAATTCCGGTCTCCC
DNA 2: TGGTGGCTACGACGGGATT
B7: GGAGGAU (DNA:RNA)
RNA: B1 RNA with A25G, U27A, U28G, U29G, U30A, A31U
DNA 1: CAATCTGAATTCCGGTCTCCC
DNA 2: TGGTGGCTACGACGGGATT
B8: AAUCGAA (DNA:RNA)
RNA: B1 RNA with G26A, U28C, U29G, U30A
DNA 1: CAATCTGAATTCCGGTCTCCC
DNA 2: TGGTGGCTACGACGGGATT
B9: CGCCGCC (DNA:RNA)
RNA: B1 RNA with A25C, U27C, U28C, U29G, U30C, A31C
DNA 1: CAATCTGAATTCCGGTCTCCC
DNA 2: TGGTGGCTACGACGGGATT
B10: AGCCUUG (DNA:RNA)
RNA: B1 RNA with U27C, U28C, A31G
DNA 1: CAATCTGAATTCCGGTCTCCC
DNA 2: TGGTGGCTACGACGGGATT
B11: GUCCGCC (DNA:RNA)
RNA: GGGAGACCGGAAUUCAGAUUGUCCGUCCGCCUUAAAUCCCGUCGUAGCCACCA
DNA 1: CAATCTGAATTCCGGTCTCCC
DNA 2: TGGTGGCTACGACGGGATT
B12: GCCCGCC (DNA:RNA)
RNA: B11 RNA with U26C
DNA 1: CAATCTGAATTCCGGTCTCCC
DNA 2: TGGTGGCTACGACGGGATT
B13: GCCAGCC (DNA:RNA)
RNA: B11 RNA with U26C, C28A
DNA 1: CAATCTGAATTCCGGTCTCCC
DNA 2: TGGTGGCTACGACGGGATT
B14: AGCAGCC (DNA:RNA)
RNA: B11 RNA with G25A, U26G, C28A
DNA 1: CAATCTGAATTCCGGTCTCCC
DNA 2: TGGTGGCTACGACGGGATT
B15: GCCUUGG (DNA:RNA)
RNA: B1 RNA with A25G, G26C, U27C, U30G, A31G
DNA 1: CAATCTGAATTCCGGTCTCCC
DNA 2: TGGTGGCTACGACGGGATT
B16: CGCCUUG (DNA:RNA)
RNA: B1 RNA with A25C, U27C, U28C, A31G
DNA 1: CAATCTGAATTCCGGTCTCCC
DNA 2: TGGTGGCTACGACGGGATT
B17: ACCAGCC (DNA:RNA)
RNA: B11 RNA with G25A, U26C, C28A
DNA 1: CAATCTGAATTCCGGTCTCCC
DNA 2: TGGTGGCTACGACGGGATT
B18: GCUCUGU (DNA:RNA)
RNA: B2 RNA with U25G, G27U, A28C, A29U
DNA 1: CAATCTGAATTCCGGTCTCCC
DNA 2: TGGTGGCTACGACGGGATT
B19: ACCACUU (DNA:RNA)
RNA: B2 RNA with U25A, G27C, A29C, G30U
DNA 1: CAATCTGAATTCCGGTCTCCC
DNA 2: TGGTGGCTACGACGGGATT
B20: GCUCAUC (DNA:RNA)
RNA: B11 RNA with U26C, C27U, G29A, C30U
DNA 1: CAATCTGAATTCCGGTCTCCC
DNA 2: TGGTGGCTACGACGGGATT

Target: T1, RBFOX1 RRM RbFoxmut (Fox-RRM*)
Test: EMSA; HiTS-Eq, 1 nM pool, 10 min; buffer printed only for the single-RNA assays: 10 mM Tris pH 7.5, 150 mM NaCl, 3.4 mM EDTA, 0.001% NP-40, 30 C
Conditions: tags: His6 N-terminal (pET28a); label: 5' 32P
Outline: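 Purified wild-type or mutant RbFox RRM at increasing concentrations was equilibrated with 1 nM of 5′-radiolabelled RNA carrying 7 randomized nucleotides for 10 min in 50 µL. Unbound RNA was separated by 8% native PAGE and sequenced. Relative association constants came from read-count changes of each RNA species compared with the control reaction, normalised to the cognate motif.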

Binder | binding signal
B1 | 0.101 KA relative to UGCAUGU
B2 | 0.107 KA relative to UGCAUGU
B3 | 0.081 KA relative to UGCAUGU
B4 | 0.0643 KA relative to UGCAUGU
B5 | 0.0596 KA relative to UGCAUGU
B6 | 0.0863 KA relative to UGCAUGU
B7 | 0.0724 KA relative to UGCAUGU
B8 | 0.081 KA relative to UGCAUGU
B9 | 0.13 KA relative to UGCAUGU
B10 | 0.576 KA relative to UGCAUGU
B11 | 0.105 KA relative to UGCAUGU
B12 | 0.0938 KA relative to UGCAUGU
B13 | 0.075 KA relative to UGCAUGU
B14 | 0.0801 KA relative to UGCAUGU
B15 | 0.501 KA relative to UGCAUGU
B16 | 0.978 KA relative to UGCAUGU
B17 | 0.0795 KA relative to UGCAUGU
B18 | 0.102 KA relative to UGCAUGU
B19 | 0.0717 KA relative to UGCAUGU
B20 | 0.06 KA relative to UGCAUGU
